Compounds without any hit were thinned out: in the full panel of roughly 79,000, 15% have a hit. Unmarked numbers belong to inactive results. The source made the active and inactive calls. Rule as the data show it: active = growth inhibition above about 70%; inactive = the rest.
Columns and labels:
[1] = NCI Yeast Anticancer Drug Screen. Data for the rad50 strain (AID 155);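 also: 0% = growth of vehicle-only cultures of the same strain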; conditions: S. cerevisiae rad50 strain growth inhibition; at 50.0 µM; active compounds read high
How it was run: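 DNA repair mutant yeast, compound exposure, growth read-out; inhibition is taken relative to vehicle.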

[2] = NCI Yeast Anticancer Drug Screen. Data for the mec2-1 strain (AID 157); conditions: S. cerevisiae mec2-1 strain, at 50.0 µM, active compounds read high
How it was run: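 Yeast mec2-1 mutant treated with compound. Readout: growth inhibition vs vehicle controls.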

[3] = NCI Yeast Anticancer Drug Screen. Data for the sgs1 mgt1 strain (AID 161);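 also: 0% = growth of cultures given vehicle only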; conditions: S. cerevisiae sgs1 mgt1 strain, at 50.0 µM, active compounds read high
How it was run: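 Inhibition of yeast growth, normalised to vehicle-treated controls, is reported for a strain bearing genetic alterations in DNA damage repair.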

[4] = NCI Yeast Anticancer Drug Screen. Data for the cln2 rad14 strain (AID 165);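 also: 0% = growth equal to vehicle treated cultures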; conditions: S. cerevisiae cln2 rad14 strain, at 50.0 µM, active compounds read high
How it was run: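 cln2 rad14 yeast strain; compound exposure; growth inhibition read vs vehicle controls.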

[5] = NCI Yeast Anticancer Drug Screen. Data for the bub3 strain (AID 167); conditions: S. cerevisiae bub3 mutant strain, at 50.0 µM, active compounds read high
How it was run: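 In this screen, a yeast mutant lacking normal mitotic checkpoint function is challenged with compound. Relative growth versus vehicle gives the inhibition value.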

[6] = NCI Yeast Anticancer Drug Screen. Data for the mlh1 rad18 strain (AID 175); conditions: S. cerevisiae mlh1 rad18 strain growth inhibition; at 50.0 µM; active compounds read high
How it was run: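 Yeast w/ defined DNA-repair lesions; compound exposure; growth vs vehicle controls → % inhibition.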

Cc1cccc(-c2nnc(N)o2)c1[N+](=O)[O-]
growth inhibition [1]: -36% | growth inhibition [2]: -9.6% | growth inhibition [3]: -10.6% | growth inhibition [4]: 1.75% | growth inhibition [5]: -11.4% | growth inhibition [6]: -16.4%

COc1cc(OC)c2cnc(Cl)cc2c1
growth inhibition [1]: 15.4% | growth inhibition [2]: -9.1% | growth inhibition [3]: -5.35% | growth inhibition [4]: -41.4% | growth inhibition [5]: -2.85% | growth inhibition [6]: 6.6%

COC(=O)c1cccc2c1-c1ccccc1C2=O
growth inhibition [1]: 9.25% | growth inhibition [2]: 11.9% | growth inhibition [3]: -18.4% | growth inhibition [4]: 5% | growth inhibition [5]: 14% | growth inhibition [6]: 11.6%

CC1OS(=O)OC1C (stereo unspecified)
growth inhibition [1]: -20.9% | growth inhibition [2]: -23.6% | growth inhibition [3]: -2.4% | growth inhibition [4]: -21.7% | growth inhibition [5]: -8.45% | growth inhibition [6]: -0.4%

NC(=O)C(Cc1ccccc1)c1ccccc1 (stereo unspecified)
growth inhibition [1]: -12.2% | growth inhibition [2]: -15.2% | growth inhibition [3]: -7.55% | growth inhibition [4]: -23% | growth inhibition [5]: -16.6% | growth inhibition [6]: 18.4%

OC(c1ccccc1)(c1ccccc1)c1ccccc1CNc1ccccc1
growth inhibition [1]: 45.5% | growth inhibition [2]: 30.4% | growth inhibition [3]: 26.2% | growth inhibition [4]: 8% | growth inhibition [5]: 19.8% | growth inhibition [6]: 49.8%

CC1(C)C2CC=C(CCO)C1C2 (stereo unspecified)
growth inhibition [1]: -2.85% | growth inhibition [2]: -5.8% | growth inhibition [3]: 2.05% | growth inhibition [4]: -20.6% | growth inhibition [5]: 0.05% | growth inhibition [6]: -21.4%

O=P(Nc1cccc(Cl)c1)(Nc1cccc(Cl)c1)c1ccccc1
growth inhibition [1]: 96.8% (active) | growth inhibition [2]: 74.1% (active) | growth inhibition [3]: 96.9% (active) | growth inhibition [4]: 76.7% (active) | growth inhibition [5]: 85.3% (active) | growth inhibition [6]: 95.8% (active)

N=C(N)N1CCc2ccccc2C1
growth inhibition [1]: -5.55% | growth inhibition [2]: 7.3% | growth inhibition [3]: -2% | growth inhibition [4]: -3.35% | growth inhibition [5]: -28.9% | growth inhibition [6]: 2.65%

CC12CCC3[C@@H](CC3(C)C)C(O)(CCC1=O)C2 (stereo partly specified)
growth inhibition [1]: -10.4% | growth inhibition [2]: -9.35% | growth inhibition [3]: -10.8% | growth inhibition [4]: -23.9% | growth inhibition [5]: -5.35% | growth inhibition [6]: -57.1%

Cc1cc(Br)cc(C)c1NC(=O)C(=O)C(C(=O)c1ccncc1)C1OC(=O)c2ccccc21 (stereo unspecified)
growth inhibition [1]: -12.6% | growth inhibition [2]: -31.1% | growth inhibition [3]: -51.9% | growth inhibition [4]: 15.8% | growth inhibition [5]: 16.2% | growth inhibition [6]: -7.35%

CCCC(=O)C(N)CC(C)C (stereo unspecified)
growth inhibition [1]: -8.2% | growth inhibition [2]: 5.4% | growth inhibition [3]: 10.6% | growth inhibition [4]: 1.15% | growth inhibition [5]: 2.45% | growth inhibition [6]: -4.15%

O=C(COc1ccccc1Cl)N1N=C(c2ccccc2)CC1(O)c1ccccc1 (stereo unspecified)
growth inhibition [1]: -4.25% | growth inhibition [2]: 10.1% | growth inhibition [3]: 25% | growth inhibition [4]: 8.35% | growth inhibition [5]: 19.6% | growth inhibition [6]: 15.9%

O=C(O)C(Cc1ccc(O)cc1)NC(=O)C(CSC(c1ccccc1)(c1ccccc1)c1ccccc1)NC(c1ccccc1)(c1ccccc1)c1ccccc1 (stereo unspecified)
growth inhibition [1]: 3.75% | growth inhibition [2]: 30.9% | growth inhibition [3]: 11.5% | growth inhibition [4]: -2.35% | growth inhibition [5]: -4.55% | growth inhibition [6]: 23%

O=C1NNCc2c1sc1ccccc21
growth inhibition [1]: 0.25% | growth inhibition [2]: -4.15% | growth inhibition [3]: -17.4% | growth inhibition [4]: -41.3% | growth inhibition [5]: -11.7% | growth inhibition [6]: 4.6%

CCCC(O)C(C)C(C)O (stereo unspecified)
growth inhibition [1]: -28.5% | growth inhibition [2]: -16.1% | growth inhibition [3]: -17.4% | growth inhibition [4]: 25.1% | growth inhibition [5]: -2.15% | growth inhibition [6]: -8.75%

COc1ccc(NC(=O)C2=C(SC)C(C#N)C(=O)N=C2N)cc1 (stereo unspecified)
growth inhibition [1]: -25.1% | growth inhibition [2]: -12.5% | growth inhibition [3]: 0.2% | growth inhibition [4]: 19.7% | growth inhibition [5]: -31.4% | growth inhibition [6]: 1.3%

CCOP(=O)(OCC)C(NC(=O)C(C(F)(F)F)C(F)(F)F)c1ccccc1 (stereo unspecified)
growth inhibition [1]: 7.85% | growth inhibition [2]: 16.2% | growth inhibition [3]: 0.05% | growth inhibition [4]: 24.4% | growth inhibition [5]: 34.1% | growth inhibition [6]: -14.1%

O=C(O)CCC(=O)Oc1ccc(O)c2c1CCCC2=O
growth inhibition [1]: -6.95% | growth inhibition [2]: 1.65% | growth inhibition [3]: -0.95% | growth inhibition [4]: -17.8% | growth inhibition [5]: -1.3% | growth inhibition [6]: -9.15%

CC(=O)NC1CCC(Cc2ccccc2)CC1 (stereo unspecified)
growth inhibition [1]: 6.2% | growth inhibition [2]: -7.65% | growth inhibition [3]: -11.3% | growth inhibition [4]: -93.3% | growth inhibition [5]: -22.3% | growth inhibition [6]: -3.9%

C#CCOC(=O)C(N)CS (stereo unspecified)
growth inhibition [1]: -6.95% | growth inhibition [2]: -20.3% | growth inhibition [3]: -13.6% | growth inhibition [4]: 9.8% | growth inhibition [5]: -4.4% | growth inhibition [6]: -13.7%

O=C1CSc2ccnc(=O)n21
growth inhibition [1]: -0.1% | growth inhibition [2]: -10% | growth inhibition [3]: 16.7% | growth inhibition [4]: 11.1% | growth inhibition [5]: -9.8% | growth inhibition [6]: -8.1%

CC(=O)Nc1ccc2oc(C)nc2c1
growth inhibition [1]: 23.9% | growth inhibition [2]: -1.3% | growth inhibition [3]: 8.3% | growth inhibition [4]: 8.7% | growth inhibition [5]: 13.2% | growth inhibition [6]: 20.6%

O=C1N(CC2CO2)CCN1CC1CO1 (stereo unspecified)
growth inhibition [1]: -22.4% | growth inhibition [2]: -10.2% | growth inhibition [3]: -5.3% | growth inhibition [4]: -5.15% | growth inhibition [5]: -20.4% | growth inhibition [6]: -76%

CC(C)N(CSc1ccc([N+](=O)[O-])cc1)CSc1ccc([N+](=O)[O-])cc1
growth inhibition [1]: 12.3% | growth inhibition [2]: 5.75% | growth inhibition [3]: 4.1% | growth inhibition [4]: -4.1% | growth inhibition [5]: -4.7% | growth inhibition [6]: -1%

c1csc(-c2cc(-c3ccsc3)c(-c3ccsc3)s2)c1
growth inhibition [1]: -37.5% | growth inhibition [2]: -48.4% | growth inhibition [3]: -33.6% | growth inhibition [4]: -5.35% | growth inhibition [5]: -15.9% | growth inhibition [6]: -8.6%

CCCCC(=O)N/N=C/c1c[nH]c2ccc(Br)cc12
growth inhibition [1]: 4.3% | growth inhibition [2]: 6.05% | growth inhibition [3]: -9.1% | growth inhibition [4]: 0.85% | growth inhibition [5]: 12.9% | growth inhibition [6]: 0.05%

CC1(C)OC2COC(c3[nH]nc(C(N)=O)c3C(=O)N=[N+]=[N-])C2O1 (stereo unspecified)
growth inhibition [1]: -11.3% | growth inhibition [2]: -1.35% | growth inhibition [3]: -12.1% | growth inhibition [4]: 4.35% | growth inhibition [5]: 7.85% | growth inhibition [6]: -9.95%

CC(C)(C)c1cc2c3c(c1)C(C(F)(F)F)(C(F)(F)F)OS3(=O)(O)OC2(C(F)(F)F)C(F)(F)F
growth inhibition [1]: 22.5% | growth inhibition [2]: 38.8% | growth inhibition [3]: 15.8% | growth inhibition [4]: -2.25% | growth inhibition [5]: 4.2% | growth inhibition [6]: 39%

COc1cc(C2OCCO2)ccc1O
growth inhibition [1]: 12.8% | growth inhibition [2]: 7.05% | growth inhibition [3]: -0.35% | growth inhibition [4]: 39% | growth inhibition [5]: 5.05% | growth inhibition [6]: -11%

COc1cc2c(cc1C(CC(C)=O)c1cc(OC)c(OC)c(OC)c1)OCO2 (stereo unspecified)
growth inhibition [1]: -11.6% | growth inhibition [2]: -10.2% | growth inhibition [3]: -12% | growth inhibition [4]: -5.3% | growth inhibition [5]: 11% | growth inhibition [6]: -6.15%

Cn1nnnc1NN(c1nnnn1C)C1C=CCC=C1
growth inhibition [1]: 6.4% | growth inhibition [2]: -6% | growth inhibition [3]: 0% | growth inhibition [4]: -18% | growth inhibition [5]: 1.95% | growth inhibition [6]: -10.7%

CC(C)(Cc1ccc([N+](=O)[O-])cc1)[N+](=O)[O-]
growth inhibition [1]: 7.95% | growth inhibition [2]: 11.3% | growth inhibition [3]: 4.3% | growth inhibition [4]: -7.55% | growth inhibition [5]: 12.4% | growth inhibition [6]: -0.05%

CCCCCCCCCCCCCCCCC(=O)O
growth inhibition [1]: -12.9% | growth inhibition [2]: -15.8% | growth inhibition [3]: -22.6% | growth inhibition [4]: -27.8% | growth inhibition [5]: 16.8% | growth inhibition [6]: -7.85%

CC1=C(C[Si](C)(C)C)CC(CO[Si](C)(C)C(C)(C)C)C2C(=O)N(C(=O)c3ccccc3)C(Cc3ccccc3)C12 (stereo unspecified)
growth inhibition [1]: 21.6% | growth inhibition [2]: 5.7% | growth inhibition [3]: 2.05% | growth inhibition [4]: -4.25% | growth inhibition [5]: -3.95% | growth inhibition [6]: 23.4%

CCOc1c2c(nn(C)c1=O)Oc1ccccc1N2CCCN1CCOCC1
growth inhibition [1]: -27.6% | growth inhibition [2]: -0.25% | growth inhibition [3]: -18.1% | growth inhibition [4]: 2.3% | growth inhibition [5]: 3.95% | growth inhibition [6]: -4.6%

CC1=CC(=O)N(n2c(-c3ccccc3)n[nH]c2=O)C1=O
growth inhibition [1]: -26.9% | growth inhibition [2]: -12.9% | growth inhibition [3]: -4.45% | growth inhibition [4]: 7.95% | growth inhibition [5]: -13.2% | growth inhibition [6]: 5.3%

COC(=O)C(N)Cc1ccc(O)c(O)c1 (stereo unspecified)
growth inhibition [1]: 20.1% | growth inhibition [2]: 4.7% | growth inhibition [3]: 8.1% | growth inhibition [4]: 10.8% | growth inhibition [5]: 22.9% | growth inhibition [6]: 48.5%

CCCCC(O)(c1ccccc1)c1ccccc1CN(C)C (stereo unspecified)
growth inhibition [1]: 1.7% | growth inhibition [2]: -3% | growth inhibition [3]: -0.65% | growth inhibition [4]: 6.15% | growth inhibition [5]: -2.05% | growth inhibition [6]: -4.8%

CCCOc1cc2c(cc1C(C)c1ccc(OCC)c(C)c1)OCO2 (stereo unspecified)
growth inhibition [1]: -1.7% | growth inhibition [2]: 0.75% | growth inhibition [3]: -9.05% | growth inhibition [4]: -94% | growth inhibition [5]: -3.9% | growth inhibition [6]: -5.1%

CC(O)CNC(=O)CC(C)CC(C)(C)C (stereo unspecified)
growth inhibition [1]: 45.7% | growth inhibition [2]: 19.9% | growth inhibition [3]: 24.9% | growth inhibition [4]: 13.4% | growth inhibition [5]: 25.4% | growth inhibition [6]: 34%

Reference: PubChem BioAssay (NCI)
